Measured values reported in ChEMBL document CHEMBL3988442, “University of Dundee, Small-Polar-MMV Screening Library” (2021).
For some assays here: Results with a measured potency or affinity are listed apart.

Columns and labels:
Set-up in all cases: scale not given: direction of the effect not stated beside the values
[1] = target: Protein translocase subunit SecA (Escherichia coli (strain K12)) (UniProt P10408); assay: Assay to Identify E. coli SecA ATPase Inhibitors; assay type: functional; details: 30 µM
Protein translocase subunit SecA (Escherichia coli (strain K12)), sequence (P10408 whole entry): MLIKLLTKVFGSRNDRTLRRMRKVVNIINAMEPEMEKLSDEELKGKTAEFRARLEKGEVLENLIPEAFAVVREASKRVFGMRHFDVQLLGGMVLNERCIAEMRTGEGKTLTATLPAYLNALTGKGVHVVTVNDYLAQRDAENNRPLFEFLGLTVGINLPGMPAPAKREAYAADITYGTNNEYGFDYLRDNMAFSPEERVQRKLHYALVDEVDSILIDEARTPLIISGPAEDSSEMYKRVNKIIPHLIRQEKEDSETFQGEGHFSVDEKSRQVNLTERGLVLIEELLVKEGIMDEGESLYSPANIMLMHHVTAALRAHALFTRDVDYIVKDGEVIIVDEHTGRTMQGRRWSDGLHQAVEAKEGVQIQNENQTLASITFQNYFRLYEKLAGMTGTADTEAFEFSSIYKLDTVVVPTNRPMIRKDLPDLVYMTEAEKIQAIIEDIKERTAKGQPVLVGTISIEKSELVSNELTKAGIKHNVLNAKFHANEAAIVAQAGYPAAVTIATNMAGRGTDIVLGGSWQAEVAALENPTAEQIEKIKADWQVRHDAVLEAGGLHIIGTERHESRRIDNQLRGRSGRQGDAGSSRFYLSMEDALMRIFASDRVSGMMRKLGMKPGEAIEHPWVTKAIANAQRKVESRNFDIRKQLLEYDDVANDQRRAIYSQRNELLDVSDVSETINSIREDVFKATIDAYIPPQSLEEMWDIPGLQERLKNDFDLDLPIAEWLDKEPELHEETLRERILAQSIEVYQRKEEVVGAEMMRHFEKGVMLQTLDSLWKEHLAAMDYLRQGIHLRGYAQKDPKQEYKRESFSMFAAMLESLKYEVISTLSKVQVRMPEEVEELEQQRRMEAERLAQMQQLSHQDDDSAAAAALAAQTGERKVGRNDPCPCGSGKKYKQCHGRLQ

[2] = target: T1, Ubiquitin-activating enzyme e1, putative (Leishmania donovani (strain BPK282A1)) (UniProt E9BSI1); assay: Leishmania donovani Ubiquitin Activating Enzyme (LdE1); assay type: functional; details: 30 µM
T1 sequence (whole entry): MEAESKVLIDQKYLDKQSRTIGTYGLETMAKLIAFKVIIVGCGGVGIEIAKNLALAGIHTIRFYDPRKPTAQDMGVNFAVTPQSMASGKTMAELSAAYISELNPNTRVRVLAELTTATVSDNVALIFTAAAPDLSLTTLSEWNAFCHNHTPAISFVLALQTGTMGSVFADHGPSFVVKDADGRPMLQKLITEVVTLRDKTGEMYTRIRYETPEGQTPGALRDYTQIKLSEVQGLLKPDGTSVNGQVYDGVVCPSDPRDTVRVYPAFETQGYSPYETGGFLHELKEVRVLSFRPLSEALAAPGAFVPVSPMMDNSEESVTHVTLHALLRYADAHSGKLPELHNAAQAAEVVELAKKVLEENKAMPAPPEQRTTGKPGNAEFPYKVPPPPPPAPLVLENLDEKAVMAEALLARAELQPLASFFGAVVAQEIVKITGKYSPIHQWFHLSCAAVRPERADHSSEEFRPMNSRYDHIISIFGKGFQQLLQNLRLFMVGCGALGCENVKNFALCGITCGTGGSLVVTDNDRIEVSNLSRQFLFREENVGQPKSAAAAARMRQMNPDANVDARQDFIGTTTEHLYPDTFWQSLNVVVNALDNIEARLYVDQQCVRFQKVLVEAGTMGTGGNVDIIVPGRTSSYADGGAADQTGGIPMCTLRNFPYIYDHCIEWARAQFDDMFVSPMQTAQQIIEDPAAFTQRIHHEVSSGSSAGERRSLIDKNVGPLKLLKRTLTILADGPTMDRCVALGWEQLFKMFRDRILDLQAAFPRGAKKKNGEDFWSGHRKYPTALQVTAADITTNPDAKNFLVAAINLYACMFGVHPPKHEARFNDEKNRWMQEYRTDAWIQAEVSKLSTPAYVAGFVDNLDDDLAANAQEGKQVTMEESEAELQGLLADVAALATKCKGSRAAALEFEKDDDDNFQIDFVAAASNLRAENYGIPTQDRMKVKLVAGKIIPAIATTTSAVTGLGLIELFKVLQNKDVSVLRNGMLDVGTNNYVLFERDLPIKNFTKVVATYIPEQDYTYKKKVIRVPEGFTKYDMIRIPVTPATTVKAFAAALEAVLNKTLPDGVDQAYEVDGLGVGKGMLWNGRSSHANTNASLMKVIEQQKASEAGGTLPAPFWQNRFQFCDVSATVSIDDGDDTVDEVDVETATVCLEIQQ

[3] = target: AMP-activated protein kinase, AMPK (Homo sapiens) (UniProt P54646+O43741+P54619+Q9UGJ0+Q9Y478+Q13131+Q9UGI9); assay: AMP-dependent Kinase enzyme assay. An in vitro enzyme assay that detects ADP turnover that is directly proportional to AMPK activity. This uses naive AMPK that is activated during the assay with MK-8722; assay type: functional; details: 30 µM
[4] = target: Sialic acid-binding Ig-like lectin 9 (Homo sapiens) (UniProt Q9Y336); assay: Hs-Siglec9 ALPHAscreen SOP 20170721; details: 10 µM
Sialic acid-binding Ig-like lectin 9 (Homo sapiens), sequence (Q9Y336 whole entry): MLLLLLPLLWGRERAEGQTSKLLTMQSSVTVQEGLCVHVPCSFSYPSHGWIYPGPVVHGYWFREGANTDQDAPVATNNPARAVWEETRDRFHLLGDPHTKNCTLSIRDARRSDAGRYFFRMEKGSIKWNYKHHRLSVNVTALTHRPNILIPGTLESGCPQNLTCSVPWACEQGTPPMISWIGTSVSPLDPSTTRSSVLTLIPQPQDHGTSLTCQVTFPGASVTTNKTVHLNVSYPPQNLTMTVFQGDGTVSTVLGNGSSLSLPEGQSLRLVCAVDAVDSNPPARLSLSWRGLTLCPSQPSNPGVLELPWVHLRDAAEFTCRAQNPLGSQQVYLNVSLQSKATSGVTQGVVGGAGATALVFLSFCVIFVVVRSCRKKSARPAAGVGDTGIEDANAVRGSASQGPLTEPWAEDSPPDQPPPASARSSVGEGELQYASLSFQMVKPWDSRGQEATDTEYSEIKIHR

[5] = system: Trypanosoma cruzi; assay: Trypanosoma cruzi phosphomannomutase and mannose-1-phosphate guanylyltransferase assay; assay type: functional; details: 10 µM
[6] = target: T2, Arginase-2, mitochondrial (Homo sapiens) (UniProt P78540); assay: in vitro enzyme assay to detect the production of urea directly proportional to the activity of Arginase II; assay type: functional; details: 33.3 µM; further: in the data most compounds retested in dose-response had high values
T2 sequence (whole entry): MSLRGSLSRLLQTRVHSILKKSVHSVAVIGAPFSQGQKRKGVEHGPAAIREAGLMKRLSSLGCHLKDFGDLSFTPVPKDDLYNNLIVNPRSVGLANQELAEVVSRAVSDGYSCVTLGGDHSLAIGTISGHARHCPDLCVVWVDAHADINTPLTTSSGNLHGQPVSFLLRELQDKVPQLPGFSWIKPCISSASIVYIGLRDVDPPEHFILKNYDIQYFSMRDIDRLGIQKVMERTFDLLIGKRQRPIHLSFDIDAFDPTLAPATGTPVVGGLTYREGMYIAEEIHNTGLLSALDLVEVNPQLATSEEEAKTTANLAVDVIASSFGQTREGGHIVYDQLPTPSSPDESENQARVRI

[7] = target: T3, Proteasome subunit beta (Trypanosoma cruzi) (UniProt O96673); assay: Trypanosoma cruzi proteasome chymotrypsin-like activity (TcProtChymo) assay.; further: in the data most compounds retested in dose-response had high values; assay type: functional; details: 9.37 µM
T3 sequence (whole entry): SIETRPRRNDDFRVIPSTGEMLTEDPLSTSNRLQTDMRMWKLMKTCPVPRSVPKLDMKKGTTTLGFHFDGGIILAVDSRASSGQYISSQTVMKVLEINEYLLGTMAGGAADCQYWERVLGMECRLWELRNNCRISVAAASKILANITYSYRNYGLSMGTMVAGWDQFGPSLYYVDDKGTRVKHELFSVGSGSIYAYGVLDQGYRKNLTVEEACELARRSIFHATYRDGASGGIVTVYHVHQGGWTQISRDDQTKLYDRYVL

[8] = species on record: Homo sapiens; assay: To identify inhibition of the IFN signalling (Jak-Stat) pathway via expression of an eGFP reporter gene under the control of an IFN-stimulated response element (ISRE) containing MxA promoter.; assay type: functional; details: 30 µM
[9] = target: T4, Tyrosyl-tRNA synthetase, putative (Trypanosoma cruzi (strain CL Brener)) (UniProt Q4DSP6); assay: Trypanosoma cruzi tyrosyl tRNA synthetase (TcYRS) _High Tyrosine SOP; assay type: functional; details: 30 µM; further: in the data most compounds retested in dose-response had high values
T4 sequence (whole entry): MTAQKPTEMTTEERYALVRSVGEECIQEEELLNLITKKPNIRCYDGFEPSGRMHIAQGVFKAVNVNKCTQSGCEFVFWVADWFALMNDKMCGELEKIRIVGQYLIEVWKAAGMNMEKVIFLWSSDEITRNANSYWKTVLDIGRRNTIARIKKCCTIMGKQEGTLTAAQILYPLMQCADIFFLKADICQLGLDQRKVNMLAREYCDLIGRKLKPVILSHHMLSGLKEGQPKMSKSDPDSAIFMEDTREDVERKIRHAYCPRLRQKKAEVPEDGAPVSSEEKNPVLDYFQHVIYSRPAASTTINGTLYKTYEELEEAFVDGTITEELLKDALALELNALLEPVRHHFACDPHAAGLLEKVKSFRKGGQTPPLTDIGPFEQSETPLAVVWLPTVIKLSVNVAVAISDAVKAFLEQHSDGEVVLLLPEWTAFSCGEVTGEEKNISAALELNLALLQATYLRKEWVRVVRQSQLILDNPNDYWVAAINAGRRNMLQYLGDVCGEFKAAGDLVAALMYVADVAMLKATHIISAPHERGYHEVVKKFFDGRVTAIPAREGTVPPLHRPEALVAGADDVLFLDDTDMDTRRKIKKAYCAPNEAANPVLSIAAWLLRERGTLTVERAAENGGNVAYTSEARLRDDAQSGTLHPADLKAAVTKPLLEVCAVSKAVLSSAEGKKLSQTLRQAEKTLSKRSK

[10] = target: T4, Tyrosyl-tRNA synthetase, putative (Trypanosoma cruzi (strain CL Brener)); assay: Trypanosoma cruzi tyrosyl tRNA synthetase (TcYRS) SOP; assay type: functional; details: 30 µM
[11] = target: Chromo domain-containing protein 1 (Saccharomyces cerevisiae (strain ATCC 204508 / S288c) (Baker's yeast)) (UniProt P32657); assay: ScCHD-1 Enzyme Inhibition Assay; assay type: functional; details: 30 µM; further: in the data most compounds retested in dose-response had high values
Chromo domain-containing protein 1 (Saccharomyces cerevisiae (strain ATCC 204508 / S288c) (Baker's yeast)), sequence (P32657 whole entry, the tested form may be a part): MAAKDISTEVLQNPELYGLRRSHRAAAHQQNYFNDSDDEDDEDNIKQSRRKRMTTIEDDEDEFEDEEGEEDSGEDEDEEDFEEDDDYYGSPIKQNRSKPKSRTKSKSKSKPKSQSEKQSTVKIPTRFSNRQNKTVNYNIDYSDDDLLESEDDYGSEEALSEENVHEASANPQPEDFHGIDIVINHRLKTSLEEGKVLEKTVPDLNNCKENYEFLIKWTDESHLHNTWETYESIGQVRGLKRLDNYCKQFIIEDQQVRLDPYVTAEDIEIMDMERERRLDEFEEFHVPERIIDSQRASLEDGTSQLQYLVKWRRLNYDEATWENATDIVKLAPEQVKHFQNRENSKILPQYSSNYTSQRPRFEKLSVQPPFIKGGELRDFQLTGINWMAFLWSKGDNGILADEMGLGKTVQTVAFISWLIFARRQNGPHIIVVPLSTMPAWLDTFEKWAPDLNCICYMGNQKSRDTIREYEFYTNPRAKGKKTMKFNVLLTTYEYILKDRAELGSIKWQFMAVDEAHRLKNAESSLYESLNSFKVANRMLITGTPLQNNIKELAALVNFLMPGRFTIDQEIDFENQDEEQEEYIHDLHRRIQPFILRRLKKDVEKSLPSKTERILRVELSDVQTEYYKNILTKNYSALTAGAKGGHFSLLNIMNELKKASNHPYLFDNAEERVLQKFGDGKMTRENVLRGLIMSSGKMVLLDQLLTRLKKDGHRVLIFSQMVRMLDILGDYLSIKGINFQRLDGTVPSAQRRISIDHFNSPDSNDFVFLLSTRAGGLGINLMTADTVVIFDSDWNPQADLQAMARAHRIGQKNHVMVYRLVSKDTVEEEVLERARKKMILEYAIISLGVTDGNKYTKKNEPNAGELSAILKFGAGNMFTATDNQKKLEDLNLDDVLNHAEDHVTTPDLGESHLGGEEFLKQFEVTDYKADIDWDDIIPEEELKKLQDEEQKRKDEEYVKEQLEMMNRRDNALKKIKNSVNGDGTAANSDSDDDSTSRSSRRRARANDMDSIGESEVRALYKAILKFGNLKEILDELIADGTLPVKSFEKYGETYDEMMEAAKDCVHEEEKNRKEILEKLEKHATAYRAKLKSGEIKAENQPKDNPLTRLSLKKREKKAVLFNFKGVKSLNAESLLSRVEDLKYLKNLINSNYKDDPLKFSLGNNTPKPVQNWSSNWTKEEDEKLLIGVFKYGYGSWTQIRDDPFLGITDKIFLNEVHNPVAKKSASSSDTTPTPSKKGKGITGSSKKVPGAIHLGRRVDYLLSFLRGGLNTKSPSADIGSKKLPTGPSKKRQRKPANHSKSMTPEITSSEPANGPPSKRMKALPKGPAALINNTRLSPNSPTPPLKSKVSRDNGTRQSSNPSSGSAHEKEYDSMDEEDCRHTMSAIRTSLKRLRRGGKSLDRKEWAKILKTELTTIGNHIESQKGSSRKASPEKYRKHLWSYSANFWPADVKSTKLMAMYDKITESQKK

Row | SMILES | Percent Effect [1] | Percent Effect [2] | Percent Effect [3] | Percent Effect [4] | Percent Effect [5] | Percent Effect [6] | Percent Effect [7] | Percent Effect [8] | Percent Effect [9] | Percent Effect [10] | Percent Effect [11]
1 | CC(=O)N1CCCC1c1cccc(Cc2ccccc2F)n1 (configuration not stated) | -3.38% | -9.46% | 3.81% | -1.05% | -2.77% | -1.62% | -1.25% | 26.6% | -4.3% | -9.09% | 3.67%
2 | CC(C)NC(=O)N1CCN(S(=O)(=O)C2CC2)CC2(CNC(=O)C2)C1 (configuration not stated) | -6.38% | 18.2% | 0.68% | 2.04% | 4.63% | 0.645% | 7.66% | 9.81% | 2.12% | 11.5% | -5.37%
3 | CCc1ncnc2c1CCN(C(=O)N1CCCC1)CC2 | -5.11% | 0% | 4.79% | 8.2% | -2.7% | -10.9% | 12.3% | 1.54% | -3.12% | -5% | 2.94%
4 | Cc1n[nH]c(C)c1-c1cnc(CC2CCN(C)C2)cn1 (configuration not stated) | -1.87% | 2.67% | 9.74% | 4.94% | 3.94% | -3.5% | 0.793% | -2.19% | 4.25% | 6.41% | -1.01%
5 | CCCc1noc(CN2CCCC2c2ccsc2)n1 (configuration not stated) | -2.78% | -10.1% | -1.69% | -2.76% | 1.04% | -8.37% | 3.19% | 11.1% | 0.493% | 1.27% | 6.54%
6 | CN(C)C(=O)N1CCN(C(=O)CCc2ccccc2)[C@H]2CS(=O)(=O)C[C@H]21 | -0.417% | 5.41% | -5.99% | 6.47% | 4.44% | -2.86% | 15.3% | 23.4% | 8.99% | 9.76% | -2.21%
7 | O=C(Nc1ccnc(OC2CCOC2)c1)c1cc(F)ccc1F (configuration not stated) | -5.45% | -1.39% | 2.94% | 5.39% | -1.65% | -2.65% | 11.6% | 2.19% | -5.26% | -10.3% | 9.81%
8 | NC(=O)CSCCC(=O)N1CCCC1c1ccsc1 (configuration not stated) | -2.98% | 1.39% | -4.14% | 8.9% | 4.76% | 19% | 4.74% | 13.9% | 3.16% | 7.69% | -1.44%
9 | CC(C)Cc1noc(CN2CCN(CCO)CC2)n1 | -0.954% | 10.5% | 1.51% | -0.0672% | -2.07% | 0.766% | 12% | 11.2% | 3.43% | 9.76% | -8.48%
10 | Cc1cc(C)n(CC(C)CNC(=O)[C@@H](C)NC(=O)OC(C)(C)C)n1 (some centres not stated) | -2.44% | 7.89% | 3.79% | 1.85% | 0.487% | -5.92% | 17.7% | -12.5% | 4.25% | 13% | -2.31%
11 | O=C(N1CCOCC1)[C@@]12CCO[C@@H]1CCN(CC1CCCCC1)C2 | -4.88% | -1.33% | 2.35% | -2.81% | -5.3% | -10% | 7.58% | 12.3% | -3.17% | -10.3% | -2.92%
12 | COc1c(C2CCCN2CC(=O)Nc2nc(C)cs2)c(C)nn1C (configuration not stated) | -0.196% | -5.41% | -8.37% | 10.3% | 4.74% | 1.29% | 5.03% | 5.63% | 4.95% | 6.1% | 0.0954%
13 | CCCc1noc(CCC(=O)N2CCCC2c2ccsc2)n1 (configuration not stated) | -3.59% | -55.7% | 0.791% | 6.07% | 1.6% | -2.28% | -0.409% | -2.86% | -2.46% | -1.27% | -4.16%
14 | Cc1n[nH]c(C)c1C1CCCN1C(=O)NCC(=O)NC(C)(C)C (configuration not stated) | -4.22% | 0% | 26.9% | 3.62% | -6.86% | 2.27% | 3.9% | 0.328% | 1.07% | 2.5% | -0.359%
15 | CC(Cn1cccn1)NC(=O)Nc1nccs1 (configuration not stated) | -5.47% | 10.4% | 1.39% | 4.54% | -3.37% | 0.712% | 5.57% | 17.5% | 4.85% | 19.5% | -5.22%
16 | N#Cc1ccccc1CN1C[C@@H]2CC[C@H](C1)N(CC1CC1)C2=O | -0.53% | 13.5% | -0.476% | 12.4% | 1.74% | 2.38% | 13.4% | 4.71% | 4.76% | 14.6% | -0.908%
17 | CC(C)CCNC(=O)c1sccc1N(C)S(=O)(=O)c1ccccc1 | -0.473% | 23.7% | -3.53% | -18.2% | -0.0974% | -3.55% | 10.3% | 23.3% | -3.19% | 5.2% | -3.5%
18 | CC(C)c1nc(C2CCCN2CC(=O)N2CCc3ccccc32)no1 (configuration not stated) | -3.88% | -7.89% | 5.96% | 5.77% | -2.82% | -1.15% | -2.51% | -0.0405% | -3.43% | -4.88% | 6.73%
19 | O=S(=O)(c1ccccc1)N1CCCN(CCCn2ccnc2)CC1 | -1.12% | 0% | -5.54% | 24.8% | 5.38% | -0.248% | 3.35% | -7.92% | 2.15% | 3.7% | -12.2%
20 | O=C1CC2(CCN(CCO)CC2)CN1Cc1cc(F)cc(F)c1 | -3.75% | 6.94% | -9.77% | 27.6% | 4.18% | 13.7% | 11.2% | -13.2% | 2.1% | 10.3% | -9.52%
21 | CCC(=O)N1CCC(c2nnc(Cn3cncn3)n2C2CC2)CC1 | -0.998% | 15.3% | -1.98% | 12.9% | 5.34% | 16.3% | 17.7% | 0.244% | -1.05% | 15.4% | -3.53%
22 | CCc1nnc(Nc2cccc(C3CCN(CCO)CC3)n2)s1 | -7.83% | 12.2% | 0.559% | 1.33% | 1.58% | -2.55% | 14% | 24% | 2.15% | 11.7% | -26.9%
